# Compounds without any hit were thinned out: in the full panel of roughly 79,000, 15% have a hit. Unmarked numbers belong to inactive results. Active and inactive are the calls of the source. Cut-off read from the data, not from the text of the source: active = growth inhibition above about 70%; inactive = the rest.
# Test: NCI Yeast Anticancer Drug Screen. Data for the mlh1 strain (AID 171);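 note: 0% = growth of vehicle-treated control cultures of the same strain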
# Conditions: S. cerevisiae mlh1 strain growth inhibition; at 11.0 µM; hits give high values
# Method in brief: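 Vehicle-normalised growth inhibition of a repair- or checkpoint-altered yeast strain following compound treatment.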
row,SMILES,growth inhibition
1,O=CC=C(c1ccccc1)c1ccccc1,16%
2,FC(F)(F)c1nc2nc(Cl)c(Cl)nc2n1CCCN1CCOCC1,14%
3,BrCC[P+](c1ccccc1)(c1ccccc1)c1ccccc1,28%
4,N#CSc1ccc(S(N)(=O)=O)cc1,-33%
5,O=[N+]([O-])c1ccc2nc3ccccc3cc2c1,14%
6,O=C(NC(Nc1ccc(F)c(Cl)c1)(C(F)(F)F)C(F)(F)F)C(C(F)(F)F)C(F)(F)F,54%
7,O=C(/C=C\c1ccc(Cl)cc1Cl)c1cccs1,1%
8,O=C(NCCCCNCCCNC(=O)c1cc(-c2ccccc2)nc2ccccc12)c1cc(-c2ccccc2)nc2ccccc12,0%
9,NC(=NCc1ccccc1)N/N=C\c1ccnc2ccccc12,2%
10,CCCCN(CCCC)CCSc1ccc(Cl)cc1,-9%
11,COc1cc(C2C3=C(COC3=O)Oc3cc4c(cc32)OCO4)ccc1O (stereo not drawn),-4%
12,C#CCCCc1ccccc1,-26%
13,CCc1ccc(NS(=O)(=O)c2ccccc2)c([N+](=O)[O-])c1,7%
14,COc1ccc(C2c3cc4c(cc3OC(C)(O)C2C)OCO4)c(OC)c1 (stereo not drawn),3%
15,COC(=O)c1ccc(CCC2=CC(=O)C(Br)=CC2=O)cc1,-5%
16,NNC(=O)CCc1ccc2ccc3ccccc3c2c1,5%
17,Cn1c2ccccc2c(=O)c2cc(NC(=O)CCCCC(=O)Nc3ccc4c(c3)c(=O)c3ccccc3n4C)ccc21,3%
18,CC(CC(C)(C)[N+](C)(C)C)[N+](C)(C)C (stereo not drawn),-2%
19,CC1CCN(CCC(=O)c2ccc(Cl)cc2)CC1,26%
20,CCCCCCCCCCCCCCC(C(=O)[O-])[n+]1ccccc1 (stereo not drawn),-12%

row,SMILES,growth inhibition
1,CNC1C(OC2C(OC3C(O)C(O)C(N=C(N)N)C(O)C3N=C(N)N)OC(C)C2(O)CO)OC(CO)C(O)C1O (stereo not drawn),2%
2,O=C(O)c1ccccc1-c1ccccc1C(=O)Nc1ccc2c(c1)Cc1ccccc1-2,22%
3,O=[N+]([O-])c1cccc2nc3ccccc3c(NCCCN3CCOCC3)c12,94% (active)
4,C=CC(C)(O)CCC1C(=C)C(O)CC2C(C)(C)CCCC12C (stereo not drawn),-17%
5,CN1c2ccc(Cl)cc2C(=O)NC1c1ccc([N+](=O)[O-])s1 (stereo not drawn),51%
6,[O-][n+]1c2ccc(O)cc2nc2ccc(Br)cc21,29%
7,O=C1c2ccccc2-c2nc3ccccc3nc21,-25%
8,CCCCN1C(=O)N(c2ccc(OCC)cc2)C2N(CCCC)C1C(C)(C)C2(C)C (stereo not drawn),-9%
9,CO[C@H]1C[C@](C)(O)Cc2cc3c(c(O)c21)C(=O)c1c(O)cc2c(c1C3=O)O[C@@H]1O[C@@]2(C)[C@H](O)[C@@H](N(C)C)[C@@H]1O,-14%
10,COc1cc2c(cc1[N+](=O)[O-])C(=O)C(Br)(Br)CCC2,100% (active)
11,O=C1OC(CCl)CN1/N=C/c1ccc([N+](=O)[O-])o1 (stereo not drawn),-1%
12,CN(C)CCOc1ccc2c(c1)C/C(=C/c1ncc([N+](=O)[O-])n1C)C2=O,29%
13,CCCCCCCCCCCCCCCCCCN(C)CC(COP(=O)([O-])OCC[N+](C)(C)C)OC (stereo not drawn),98% (active)
14,CC(C)c1ccccc1NC(=O)/C(Cl)=C(\Cl)C(=O)O,2%
15,O=[N+]([O-])C(=C(Sc1ccccc1)Sc1ccccc1)C(Cl)=C(Cl)Cl,40%
16,C(=C\c1ccccc1)/COc1ccccc1C(N1CCOCC1)n1nc2ccccc2n1 (stereo not drawn),37%
17,O=C1C(Nc2ccccc2)=C(Oc2ccccc2)C(=O)c2ccccc21,1%
18,CCN(CC)CCN1C(=O)c2cccc3cc(OC)cc(c23)C1=O,-7%
19,CN(C)Cc1cc(N=Nc2ccc(Cl)cc2)cc(CN(C)C)c1O,12%

# Same assay, conditions: S. cerevisiae mlh1 strain growth inhibition; at 33.0 µM; hits give high values
row,SMILES,growth inhibition
1,O=CC=C(c1ccccc1)c1ccccc1,19%
2,FC(F)(F)c1nc2nc(Cl)c(Cl)nc2n1CCCN1CCOCC1,38%
3,BrCC[P+](c1ccccc1)(c1ccccc1)c1ccccc1,93% (active)
4,N#CSc1ccc(S(N)(=O)=O)cc1,8%
5,O=[N+]([O-])c1ccc2nc3ccccc3cc2c1,51%
6,O=C(NC(Nc1ccc(F)c(Cl)c1)(C(F)(F)F)C(F)(F)F)C(C(F)(F)F)C(F)(F)F,94% (active)
7,O=C(/C=C\c1ccc(Cl)cc1Cl)c1cccs1,7%
8,O=C(NCCCCNCCCNC(=O)c1cc(-c2ccccc2)nc2ccccc12)c1cc(-c2ccccc2)nc2ccccc12,63%
9,NC(=NCc1ccccc1)N/N=C\c1ccnc2ccccc12,10%
10,CCCCN(CCCC)CCSc1ccc(Cl)cc1,17%
11,COc1cc(C2C3=C(COC3=O)Oc3cc4c(cc32)OCO4)ccc1O (stereo not drawn),8%
12,C#CCCCc1ccccc1,19%
13,CCc1ccc(NS(=O)(=O)c2ccccc2)c([N+](=O)[O-])c1,31%
14,COc1ccc(C2c3cc4c(cc3OC(C)(O)C2C)OCO4)c(OC)c1 (stereo not drawn),6%
15,COC(=O)c1ccc(CCC2=CC(=O)C(Br)=CC2=O)cc1,5%
16,NNC(=O)CCc1ccc2ccc3ccccc3c2c1,9%
17,Cn1c2ccccc2c(=O)c2cc(NC(=O)CCCCC(=O)Nc3ccc4c(c3)c(=O)c3ccccc3n4C)ccc21,24%
18,CC(CC(C)(C)[N+](C)(C)C)[N+](C)(C)C (stereo not drawn),-3%
19,CC1CCN(CCC(=O)c2ccc(Cl)cc2)CC1,26%
20,CCCCCCCCCCCCCCC(C(=O)[O-])[n+]1ccccc1 (stereo not drawn),-18%

row,SMILES,growth inhibition
1,CNC1C(OC2C(OC3C(O)C(O)C(N=C(N)N)C(O)C3N=C(N)N)OC(C)C2(O)CO)OC(CO)C(O)C1O (stereo not drawn),11%
2,O=C(O)c1ccccc1-c1ccccc1C(=O)Nc1ccc2c(c1)Cc1ccccc1-2,51%
3,O=[N+]([O-])c1cccc2nc3ccccc3c(NCCCN3CCOCC3)c12,98% (active)
4,C=CC(C)(O)CCC1C(=C)C(O)CC2C(C)(C)CCCC12C (stereo not drawn),9%
5,CN1c2ccc(Cl)cc2C(=O)NC1c1ccc([N+](=O)[O-])s1 (stereo not drawn),96% (active)
6,[O-][n+]1c2ccc(O)cc2nc2ccc(Br)cc21,75% (active)
7,O=C1c2ccccc2-c2nc3ccccc3nc21,-1%
8,CCCCN1C(=O)N(c2ccc(OCC)cc2)C2N(CCCC)C1C(C)(C)C2(C)C (stereo not drawn),-3%
9,CO[C@H]1C[C@](C)(O)Cc2cc3c(c(O)c21)C(=O)c1c(O)cc2c(c1C3=O)O[C@@H]1O[C@@]2(C)[C@H](O)[C@@H](N(C)C)[C@@H]1O,-36%
10,COc1cc2c(cc1[N+](=O)[O-])C(=O)C(Br)(Br)CCC2,99% (active)
11,O=C1OC(CCl)CN1/N=C/c1ccc([N+](=O)[O-])o1 (stereo not drawn),14%
12,CN(C)CCOc1ccc2c(c1)C/C(=C/c1ncc([N+](=O)[O-])n1C)C2=O,36%
13,CCCCCCCCCCCCCCCCCCN(C)CC(COP(=O)([O-])OCC[N+](C)(C)C)OC (stereo not drawn),99% (active)
14,CC(C)c1ccccc1NC(=O)/C(Cl)=C(\Cl)C(=O)O,4%
15,O=[N+]([O-])C(=C(Sc1ccccc1)Sc1ccccc1)C(Cl)=C(Cl)Cl,60%
16,C(=C\c1ccccc1)/COc1ccccc1C(N1CCOCC1)n1nc2ccccc2n1 (stereo not drawn),93% (active)
17,O=C1C(Nc2ccccc2)=C(Oc2ccccc2)C(=O)c2ccccc21,0%
18,CCN(CC)CCN1C(=O)c2cccc3cc(OC)cc(c23)C1=O,-15%
19,CN(C)Cc1cc(N=Nc2ccc(Cl)cc2)cc(CN(C)C)c1O,10%

# Source: PubChem BioAssay (NCI)
